Source: publication PMC4336329 (PLoS ONE, 2015)
Screen size: about 310,000 compounds; about 2,200 (0.71%) showed an effect of 50% or more. The effect is printed as a negative number. This excerpt belongs to a sample that is enriched for strong results.

target: human ether-à-go-go-related gene (hERG) potassium channel (human, UniProt Q12809); experiment: primary screen, population patch clamp on CHO cells stably expressing hERG; higher = less effect of the substance
Sequence (Q12809 whole entry, looked up): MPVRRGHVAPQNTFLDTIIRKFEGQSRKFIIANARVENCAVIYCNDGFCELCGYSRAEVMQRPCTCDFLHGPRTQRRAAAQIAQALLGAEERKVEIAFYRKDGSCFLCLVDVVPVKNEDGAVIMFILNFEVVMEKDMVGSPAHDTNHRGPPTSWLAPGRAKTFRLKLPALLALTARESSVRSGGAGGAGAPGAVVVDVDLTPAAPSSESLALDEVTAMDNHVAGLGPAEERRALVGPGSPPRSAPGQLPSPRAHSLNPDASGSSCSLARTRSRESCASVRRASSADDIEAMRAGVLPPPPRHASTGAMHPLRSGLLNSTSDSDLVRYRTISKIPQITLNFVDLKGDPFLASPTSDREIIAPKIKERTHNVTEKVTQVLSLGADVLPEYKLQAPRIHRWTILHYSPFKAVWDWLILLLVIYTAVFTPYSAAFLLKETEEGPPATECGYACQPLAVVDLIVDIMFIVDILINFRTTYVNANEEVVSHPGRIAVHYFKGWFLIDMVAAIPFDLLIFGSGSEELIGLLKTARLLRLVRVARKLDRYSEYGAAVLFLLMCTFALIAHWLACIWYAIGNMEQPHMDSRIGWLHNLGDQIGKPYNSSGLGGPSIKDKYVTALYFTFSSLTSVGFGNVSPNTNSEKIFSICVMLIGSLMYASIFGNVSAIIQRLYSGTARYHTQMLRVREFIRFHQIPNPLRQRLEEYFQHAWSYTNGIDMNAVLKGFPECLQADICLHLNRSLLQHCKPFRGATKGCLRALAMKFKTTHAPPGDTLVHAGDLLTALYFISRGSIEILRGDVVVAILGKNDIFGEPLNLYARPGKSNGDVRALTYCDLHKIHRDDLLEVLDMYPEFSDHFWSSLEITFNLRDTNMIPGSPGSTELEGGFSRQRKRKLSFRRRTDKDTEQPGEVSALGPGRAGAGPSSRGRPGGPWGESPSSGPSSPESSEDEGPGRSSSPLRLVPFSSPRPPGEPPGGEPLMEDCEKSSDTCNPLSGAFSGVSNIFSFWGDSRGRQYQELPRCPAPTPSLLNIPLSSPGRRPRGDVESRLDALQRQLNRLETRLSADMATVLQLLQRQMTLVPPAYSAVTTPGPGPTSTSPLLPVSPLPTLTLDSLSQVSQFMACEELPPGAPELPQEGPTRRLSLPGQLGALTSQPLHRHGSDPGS

In order of rising “hERG current change (%, negative = inhibition) at 1uM” value:
1. CCCN(CCC)CC(O)CN(c1ccccc1)S(=O)(=O)c1ccc(C)cc1 (centres unmarked)  -88.6%
2. CS(=O)(=O)Nc1ccc(C2=NN(C(=O)c3ccco3)C(c3cccc(F)c3)C2)cc1 (centres unmarked)  -85.9%
3. Cc1ccc2nc3nc(NCC4CCCO4)c(C(=O)NC4CCCC4)cc3c(=O)n2c1 (centres unmarked)  -83.8%
4. C=CCNC(=O)c1cc2c(=O)n3cc(C)ccc3nc2nc1NCC1CCCO1 (centres unmarked)  -82%
5. CCN(CC)CC(O)CN(c1ccccc1)S(=O)(=O)c1ccc2ccccc2c1.Cl (centres unmarked)  -78.5%
6. Cc1ccc2nc3nc(NCC4CCCO4)c(C(=O)NC4CCCCC4)cc3c(=O)n2c1 (centres unmarked)  -76.8%
7. CCOCCCNc1nc2nc3ccc(C)cn3c(=O)c2cc1C(=O)NCC1CCCO1 (centres unmarked)  -76%
8. Cc1ccc(N(CC(O)CN(C)C)S(=O)(=O)c2ccccc2)cc1.Cl (centres unmarked)  -62.8%
9. O=C(NCc1cccnc1)/C(=C/c1ccc(Cl)cc1)NC(=O)c1ccccc1  -60.8%
10. O=C(NCCc1ccc(Cl)cc1)/C(=C/c1cccnc1)NC(=O)c1ccccc1  -53.8%
11. Cc1cccc(N(CC(O)CN(C)C)S(=O)(=O)c2ccccc2)c1.Cl (centres unmarked)  -50.1%
12. CS(=O)(=O)Nc1ccc(C2=NN(C(=O)c3ccco3)C(c3ccc(F)cc3)C2)cc1 (centres unmarked)  -44.7%
13. Cc1ccc(S(=O)(=O)N(CC(O)CN(C)C)c2ccccc2)cc1.Cl (centres unmarked)  -43.8%
14. Cc1cccc(N(CC(O)CN2CCCC2)S(=O)(=O)c2ccccc2)c1 (centres unmarked)  -35.3%
15. CCNc1nc2nc3ccc(C)cn3c(=O)c2cc1C(=O)NCC1CCCO1 (centres unmarked)  -31.2%
16. Cc1ccc(S(=O)(=O)N(CC(O)CN2C(=O)NC(C)(C)C2=O)c2ccccc2)cc1 (centres unmarked)  -28.4%
17. COCCCNC(=O)c1cc2c(=O)n3cc(C)ccc3nc2nc1NCC1CCCO1 (centres unmarked)  -26.6%
18. O=C(NCc1cccnc1)/C(=C/c1ccccc1)NC(=O)c1ccccc1  -23.3%
19. CCN(CC)c1ccc(/C=N/NC(=O)CNC(=O)c2ccccn2)cc1  -7.85%
20. Cc1ccc2nc(SCC(=O)NC3CCCCC3)nc(=O)n2c1  -4.63%
21. O=C(NCCc1ccccc1F)/C(=C/c1cccnc1)NC(=O)c1ccccc1  -3.24%
22. COc1ccc(/C=C2\SC(=S)N(CCC(=O)N3CCCCC3)C2=O)cc1  -2.37%
23. c1ccc(-c2nc3nonc3c3nc4ccccc4n23)cc1  -1.03%
24. CN(C)c1ccc(/C=C(\NC(=O)c2ccccc2)C(=O)NCc2cccnc2)cc1  -0.749%
25. CCS(=O)(=O)Nc1ccc(C2=NN(C(=O)c3ccco3)C(c3cccc(F)c3)C2)cc1 (centres unmarked)  0.693%
26. CN1CCC(=NNC(=O)CN(c2cccc(Br)c2)S(C)(=O)=O)CC1  1.22%
27. Cc1ccc(-c2nn(-c3ccccc3)cc2C(=O)NCC2CCCO2)cc1 (centres unmarked)  1.49%
28. COc1ccc(C2c3c(ccc4ccccc34)Oc3ncn4nc(Cc5ccc(OC)c(OC)c5)nc4c32)cc1 (centres unmarked)  2.05%
29. COc1ccc(CCNC(=O)/C(=C/c2cccnc2)NC(=O)c2ccccc2)cc1  3.27%
30. Cc1ccc(S(=O)(=O)N(CCC(=O)O)c2ccccc2)cc1  4.11%
31. O=C(NC1CCCCCC1)c1ccc2nc3cc(Cl)ccc3c(=O)n2c1  4.2%
32. CC(C)C(C)NC(=O)CSc1nnc(-c2c[nH]c3ccccc23)o1 (centres unmarked)  4.32%
33. CC1CCCC(NC(=O)CCCn2c(=S)[nH]c3ccccc3c2=O)C1C (centres unmarked)  5.25%
34. CCN(CC)S(=O)(=O)c1ccc(Cl)c(NC(=O)CSc2nnc(-c3cccs3)o2)c1  5.51%
35. COc1c(Cl)cc(Cl)cc1CNCCNCC(C)O.Cl (centres unmarked)  5.98%
36. Cc1ccc2cc(CN(Cc3ccco3)C(=O)C3CCCCC3)c(=O)[nH]c2c1C  6.2%
37. CCOc1ccc(N2CC(C(=O)Nc3ccc(S(=O)(=O)N4CCCC4)cc3)CC2=O)cc1 (centres unmarked)  6.22%
38. Cc1cc(C)n(CC(O)CN(c2ccccc2)S(=O)(=O)c2ccc3ccccc3c2)n1 (centres unmarked)  6.41%
39. O=S(=O)(c1ccccc1)N(CC(O)COc1ccccc1)c1ccccc1 (centres unmarked)  7.47%
40. Cc1c(NC(=O)/C(C#N)=C/c2ccccc2)c(=O)n(-c2ccccc2)n1C  8.78%
41. CC(C)c1ccccc1NC(=O)COC(=O)CNC(=O)c1ccc(Br)cc1  11%
42. Cc1cccc(N(CC(O)CN2CCOCC2)S(=O)(=O)c2ccccc2)c1 (centres unmarked)  11.2%
43. COc1ccc(C(=O)Nc2ccc(C(=O)N3CCOCC3)cc2)cc1OC  11.3%
44. CCOC(=O)C1CCN(Cc2ccc(Cl)nc2)CC1  11.6%
45. Cc1nn(C/C(C#N)=N\O)c(C)[n+]1N.[Cl-]  11.8%
46. CCOc1ccc(C(=O)CCC(=O)Nc2ccccc2C)cc1  12.5%
47. CCN(c1ccccc1)S(=O)(=O)c1ccc2ccccc2c1  14.6%
48. CCn1cc(C(=O)NCC2CCCO2)c2cc(OC)c(OC)cc2c1=O (centres unmarked)  14.8%
49. CC1(C)CC(=O)C(C2c3ccccc3S(=O)(=O)c3ccccc32)C(=O)C1  16.3%
50. Cc1nn(CC(=O)N2CCOCC2)c(=O)c2nn(-c3ccccc3)c(C)c12  16.5%
51. Cc1ccc(-c2nn(-c3ccccc3Cl)cc2C(=O)NCC2CCCO2)cc1 (centres unmarked)  18.4%
52. Cc1ccc2nc3c(cc(C(=O)NC4CCS(=O)(=O)C4)n3Cc3ccccc3)c(=O)n2c1 (centres unmarked)  21.4%
53. CCCCN1C(=N)C(CC)(CC)C(=O)NC1=O.Cl  27.4%
